Measured values taken from PubChem BioAssay (NCATS).
Records with an inconclusive call do not appear. A call without a number means that no potency is given here. A number with no mark means an inactive call. The source made the active and inactive calls. The call rests on the fitted dose curve; in most records, active means well fitted inhibition curve with a large enough effect; inconclusive means small, poorly fitted or top-dose-only effect; inactive means flat fitted curve, though single readings scatter.

Columns and labels:
GB4 = test: qHTS profiling for inhibitors of Plasmodium falciparum proliferation (AID 504749); further: potency means the concentration at half of the fitted maximal effect; conditions: P. falciparum in erythrocytes, SYBR Green DNA, 72 h; series mostly up to 28.7 µM
Summary of the method: (§1)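 Parasite proliferation within erythrocytes, 72 h exposure. Endpoint: SYBR Green I fluorescence after overnight lysis at room temperature. Controls: 0.29 uM artemisinin, DMSO.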

HB3 = test: as above; conditions: P. falciparum in erythrocytes, SYBR Green DNA, 72 h; series mostly up to 28.7 µM
Summary of the method: as §1

ICS = test: as above; conditions: P. falciparum in erythrocytes, SYBR Green DNA, 72 h; series mostly up to 28.7 µM
Summary of the method: as §1

JCK = test: as above; conditions: P. falciparum in erythrocytes, SYBR Green DNA, 72 h; series mostly up to 28.7 µM
Summary of the method: as §1

N140 = test: as above; conditions: P. falciparum in erythrocytes, SYBR Green DNA, 72 h; series mostly up to 28.7 µM
Summary of the method: as §1

P93_24 = test: as above; conditions: P. falciparum in erythrocytes, SYBR Green DNA, 72 h; series mostly up to 28.7 µM
Summary of the method: as §1

P94_40 = test: as above; conditions: P. falciparum in erythrocytes, SYBR Green DNA, 72 h; series mostly up to 28.7 µM
Summary of the method: as §1

PAD = test: as above; conditions: P. falciparum in erythrocytes, SYBR Green DNA, 72 h; series mostly up to 28.7 µM
Summary of the method: as §1

PC15 = test: as above; conditions: P. falciparum in erythrocytes, SYBR Green DNA, 72 h; series mostly up to 28.7 µM
Summary of the method: as §1

PC26 = test: as above; conditions: P. falciparum in erythrocytes, SYBR Green DNA, 72 h; series mostly up to 28.7 µM
Summary of the method: as §1

PC49 = test: as above; conditions: P. falciparum in erythrocytes, SYBR Green DNA, 72 h; series mostly up to 28.7 µM
Summary of the method: as §1

SC27B = test: as above; conditions: P. falciparum in erythrocytes, SYBR Green DNA, 72 h; series mostly up to 28.7 µM
Summary of the method: as §1

TAB109 = test: as above; conditions: P. falciparum in erythrocytes, SYBR Green DNA, 72 h; series mostly up to 28.7 µM
Summary of the method: as §1

TAB113 = test: as above; conditions: P. falciparum in erythrocytes, SYBR Green DNA, 72 h; series mostly up to 28.7 µM
Summary of the method: as §1

TAB165 = test: as above; conditions: P. falciparum in erythrocytes, SYBR Green DNA, 72 h; series mostly up to 28.7 µM
Summary of the method: as §1

W2 = test: as above; conditions: P. falciparum in erythrocytes, SYBR Green DNA, 72 h; series mostly up to 28.7 µM
Summary of the method: as §1

KB-3-1 = test: Cytotoxic Profiling of Annotated Libraries Using Quantitative High-Throughput Screening (AID 1296008); conditions: Five cell lines viability, CellTiter-Glo ATP luminescence, 48-72 h; max response: active compounds read low
Summary of the method: (§2)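 Compounds were pin-transferred onto cells and incubated 48 or 72 hr at 37 degree Celsius, 95% humidity. CellTiter-Glo was added, plates sat 10 min at room temperature, then ATP-coupled luminescence was imaged as the viability read-out.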

HaCat = test: as above; conditions: Five cell lines viability, CellTiter-Glo ATP luminescence, 48-72 h; max response: active compounds read low
Summary of the method: as §2
Further: nearly all actives have a fitted effect of over 60% in size.

| SMILES | Potency (GB4) | Potency (HB3) | Potency (ICS) | Potency (JCK) | Potency (N140) | Potency (P93_24) | Potency (P94_40) | Potency (PAD) | Potency (PC15) | Potency (PC26) | Potency (PC49) | Potency (SC27B) | Potency (TAB109) | Potency (TAB113) | Potency (TAB165) | Potency (W2) | max response (KB-3-1) [%] | outcome (HaCat) |
| --- | --- | --- | --- | --- | --- | --- | --- | --- | --- | --- | --- | --- | --- | --- | --- | --- | --- | --- |
| Nc1cc(Cl)c(NC2=NCCN2)c(Cl)c1 | inactive | inactive | inactive | inactive | inactive | inactive | inactive | inactive | inactive | inactive | inactive | inactive | inactive | inactive | inactive | inactive | -1.36 | – |
| CCCCCCCCCCOCC(O)CN (stereo unspecified) | 9.53 µM (active) | inactive | 11.2 µM (active) | inactive | – | – | – | – | – | – | – | – | – | inactive | – | – | -10.6 | – |
| N[C@@H](Cc1cnc[nH]1)C(=O)O | inactive | inactive | inactive | inactive | inactive | inactive | inactive | inactive | inactive | inactive | inactive | inactive | inactive | inactive | inactive | inactive | 2.19 | – |
| O=C(O)c1cc2cc(Cc3cccnc3)ccc2o1 | inactive | inactive | inactive | inactive | inactive | inactive | inactive | inactive | inactive | inactive | inactive | inactive | inactive | inactive | inactive | inactive | 4.6 | – |
| Cc1cccc(C)c1NC(=O)CN1CCN(CCCC(c2ccc(F)cc2)c2ccc(F)cc2)CC1 | – | – | 3.55 µM (active) | inactive | 3.16 µM (active) | 3.98 µM (active) | – | – | inactive | – | inactive | – | – | inactive | – | 4.55 µM (active) | -1.23 | – |
| C[C@@H]1CN(CCCn2c3ccccc3c3ccccc32)C[C@H](C)N1 | 13.5 µM (active) | inactive | 5.01 µM (active) | inactive | 12.6 µM (active) | 5.01 µM (active) | 8.91 µM (active) | 1.78 µM (active) | – | – | – | – | 11.2 µM (active) | – | 7.08 µM (active) | 2.39 µM (active) | 0.54 | – |
| CC(=O)O[C@H]1C[C@@H]2CC[C@@H]3[C@H](CC[C@@]4(C)[C@H]3C[C@H]([N+]3(C)CCCCC3)[C@@H]4OC(C)=O)[C@@]2(C)C[C@@H]1[N+]1(C)CCCCC1 | – | – | – | – | – | – | – | – | – | – | – | – | – | – | – | – | 1.63 | – |
| Cc1c(F)c(N2CCNC(C)C2)cc2c1c(=O)c(C(=O)O)cn2C1CC1 (stereo unspecified) | inactive | inactive | inactive | inactive | inactive | inactive | inactive | inactive | inactive | inactive | inactive | inactive | inactive | inactive | inactive | inactive | – | – |
| CC(C)C[C@H]1C(=O)N2CCC[C@H]2[C@]2(O)O[C@](NC(=O)[C@@H]3C=C4c5cccc6[nH]c(Br)c(c56)C[C@H]4N(C)C3)(C(C)C)C(=O)N12 | – | – | – | – | – | – | – | – | – | – | – | – | – | – | – | – | 3.47 | – |
| C[C@@H]1C(=O)NC2=Nc3cccc(Cl)c3CN21 | – | inactive | – | inactive | inactive | inactive | inactive | inactive | inactive | inactive | inactive | inactive | inactive | – | inactive | inactive | -2.45 | – |
| CN(C)/N=N/c1nc[nH]c1C(N)=O | inactive | inactive | inactive | inactive | inactive | inactive | inactive | inactive | inactive | inactive | inactive | inactive | inactive | inactive | inactive | inactive | -8.2 | – |
| Oc1c(I)cc(I)c2cccnc12 | – | – | – | inactive | – | – | 11.2 µM (active) | – | – | – | inactive | inactive | – | inactive | – | – | -18.8 | inactive |
| CCCCCCc1ccc(O)cc1O | inactive | inactive | inactive | inactive | inactive | inactive | inactive | inactive | inactive | inactive | inactive | inactive | inactive | inactive | inactive | inactive | 0.129 | – |
| CC[C@H](C)C(=O)O[C@H]1CCC=C2C=C[C@H](C)[C@H](CC[C@@H]3C[C@@H](O)CC(=O)O3)[C@H]21 | – | – | – | – | – | – | – | – | – | – | – | – | – | – | – | – | 3.96 | – |
| CCCCCCCCCCCCCCNCCO | – | 10 µM (active) | 6.31 µM (active) | inactive | 14.1 µM (active) | – | – | – | – | inactive | inactive | inactive | inactive | inactive | inactive | 9.53 µM (active) | 5.95 | – |
| O=C(Nc1ccc(Cl)c(Cl)c1)C1CC1 | inactive | inactive | inactive | inactive | inactive | inactive | inactive | inactive | inactive | inactive | inactive | inactive | inactive | inactive | inactive | inactive | -14.1 | – |
